# Source: PubChem (several laboratories)
# Rows were chosen to be rich in hits. Some 2.6% of all compounds tested hit in one or more screens of this group.
# LGR2 antag = inhibitors of bursicon-induced LGR2 CRE-luciferase signal, primary screen, cell-based, HEK293, CRE-luciferase reporter, bursicon stimulation; bursicon-stimulated, 4 h; inhibition, % at 9.99 µM; Drosophila bursicon receptor LGR2 (rickets); 380,000 tested, 0.35% active;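 active means drop in luminescence signal, shown as inhibition above about 50% in the replicate tests, limit read from the data, passing the limit was not always enough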;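 further: agonist challenge used bursicon conditioned medium at about half maximal strength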
# EWS-Fli inh = EWS/Fli-driven NR0B1 reporter inhibitors, primary screen, A673 cells, NR0B1 luciferase, luminescence, MLPCN library | inhibition, % at 12.6 µM | viability-normalised | 350,000 tested, 0.67% active;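 active means mean inhibition of at least 50% after viability correction, with every replicate also passing that limit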;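 further: firefly luciferase signal divided by Alamar Blue viability fluorescence both relative to DMSO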
# TROY signal inh = inhibitors of TROY-driven NF-kB signaling, primary screen, Q293 LMP1-TROYcd cells, NF-kB luciferase, uHTS. 360,000 tested, 0.98% active. inhibition, % at 10 µM. Q293 LMP1-TROYcd NF-kB luciferase reporter, 4 h;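 active means compounds whose plate-normalised and pattern-corrected inhibition of the luciferase reporter signal at the single screening dose is 50% or more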
# TWEAK Fn14 block = inhibitors of TWEAK-Fn14 signaling, primary screen, luciferase reporter cells, uHTS; TWEAK-stimulated Fn14 reporter cells, luciferase luminescence, 8 h; 360,000 tested, 2% active; inhibition, % at 10 µM; in the data active means inhibition above about 50%
# EBV LMP1 NFkB = EBV LMP1-driven NF-kappaB luciferase reporter inhibitors, primary screen, cell-based, luminescence, single point; LMP1-induced NF-kappaB luciferase reporter cells; inhibition, % at 12.5 µM; 350,000 tested, 0.69% active; in the data active means inhibition above about 41%
# A number is an active result; – = inactive; ? = inconclusive; · = no result shown.
SMILES,LGR2 antag,EWS-Fli inh,TROY signal inh,TWEAK Fn14 block,EBV LMP1 NFkB
Cc1ccc(S(=O)(=O)Nc2ccc3c(c2)C(=O)N([C@@H](C)CO)C[C@H](C)[C@H](CN(C)C(=O)NC2CCCCC2)OCCCC[C@@H](C)O3)cc1,–,–,·,·,·
C[C@@H]1CN([C@H](C)CO)C(=O)c2cccc(NC(=O)CCCCCC(=O)Nc3ccccc3N)c2O[C@H]1CN(C)Cc1ccc2c(c1)OCO2,–,–,·,·,·
CN1C(=O)c2cc(NC(=O)c3ccc(Cl)cc3)ccc2OC[C@H]2O[C@@H](CC(=O)NCc3cccc(F)c3)CC[C@@H]21,–,–,·,·,·
COc1cccc(NC(=O)Nc2nc(SC)ns2)c1,–,–,–,56,–
CCOc1cccc(C(=O)Nc2ccc3ccccc3c2)c1,66,–,–,52,–
Cc1cccc2cc(/C=N/NC(=O)c3ccccc3O)c(Cl)nc12,·,–,56.5,–,–
O=C(N/N=C/c1ccc(-c2cccc(C(F)(F)F)c2)o1)c1ccccc1Br,·,·,65,59,–
C=CCOC(=O)C1=C(C)N(C)C(=O)NC1c1cc2c(cc1Br)OCO2 (stereo not drawn),·,·,82,90,–
CCC(C)NS(=O)(=O)c1ccc(NC(=O)C(Sc2ccccc2)c2ccccc2)cc1 (stereo not drawn),–,–,–,–,–
Cc1ccccc1-c1cnc2c(c1)C(=O)N([C@H](C)CO)C[C@H](C)[C@H](CN(C)C(=O)CN(C)C)O2,–,–,·,·,·
CNC[C@H]1OCCCC[C@@H](C)Oc2ccc(NS(=O)(=O)c3ccc(Cl)cc3)cc2C(=O)N([C@H](C)CO)C[C@@H]1C,–,–,·,·,·
CCS(=O)(=O)c1nc(S(=O)(=O)c2ccc(C)cc2)c(N2CCCC(C)C2)s1 (stereo not drawn),–,·,–,–,–
C[C@@H]1CCCCO[C@H](CN(C)CC2CC2)[C@H](C)CN([C@@H](C)CO)C(=O)c2cc(NS(=O)(=O)c3ccc(Cl)cc3)ccc2O1,–,–,·,·,·
Nc1ccc(C(=O)N/N=C\c2cc(N=Nc3cccc4ccccc34)ccc2O)cc1,·,·,–,–,60
CN1CCCCN2[C@@H](CO)[C@@H](c3ccc(C#CC4(O)CCCC4)cc3)[C@@H]2C1,–,–,·,·,·
CN1/C(=C\C(=O)c2cccnc2)C(C)(C)c2ccccc21,–,–,–,–,–
Cc1cccc(N(C)S(=O)(=O)c2ccc3c(c2)C(C)(C)C(=O)N3C)c1,–,–,–,88,–
CC(NC(=O)c1ccc(N(C)C)cc1)C(c1cccs1)N1CCN(C)CC1 (stereo not drawn),·,·,62.4,–,–
Cc1noc(C)c1CSc1nc2ccccc2nc1NS(=O)(=O)c1ccc(Cl)cc1,·,·,57.4,–,–
COc1ccc(NC(=O)Nc2ccc3c(c2)C(=O)N([C@@H](C)CO)C[C@H](C)[C@@H](CN(C)Cc2ccc4c(c2)OCO4)OCCCC[C@H](C)O3)cc1,–,–,·,·,·
O=C(N/N=C/c1sc2ccccc2c1O)c1ccccc1,·,·,–,–,–
CC(=O)N(C)C[C@H]1Oc2cc(C#CC(C)(C)O)ccc2S(=O)(=O)N([C@@H](C)CO)C[C@H]1C,–,–,·,·,·
CCOc1ccc(-c2cc(CCCC(=O)Nc3cccc(OC)c3)no2)cc1,–,64,–,57,47
COC(=O)c1[nH]c2ccccc2c1NC(=O)CN1CCN(C(=O)c2ccco2)CC1,·,·,·,87,–
Cc1ccc2nc(N3CCN(c4cccc(C)c4C)CC3)c3nnnn3c2c1,·,·,–,–,–
SMILES,LGR2 antag,EWS-Fli inh,TROY signal inh,TWEAK Fn14 block,EBV LMP1 NFkB
Cc1noc(C)c1S(=O)(=O)Nc1cccc2c1O[C@@H](CN(C)C(=O)Nc1ccc3c(c1)OCO3)[C@@H](C)CN([C@H](C)CO)C2=O,–,–,·,·,·
CC(=O)c1ccc(N=Nc2ccc(N)cc2)cc1,64,–,–,69,–
CC(C)c1nnc(NC(=O)c2ccc3c(c2)OCO3)s1,74,?,–,73,–
O=C(O)c1cccc(-n2cccc2/C=C2/NC(=O)N(c3cccc(Cl)c3)C2=O)c1,–,–,–,58.1,–
COCC(=O)N1C[C@H](C)[C@H](OC)CN(C)C(=O)c2ccc(NC(=O)Nc3cccc(F)c3)cc2OC[C@@H]1C,–,56.4,·,·,·
COc1ccc(S(=O)(=O)Nc2ccc3c(c2)OCO3)cc1C,–,·,–,–,–
N#CC(=C1C=CC(=NO)C(Cl)=C1)c1ccc(Cl)cc1,–,–,–,64,–
CO[C@@H]1CN(C)C(=O)c2cc(NS(=O)(=O)c3ccccc3F)ccc2OC[C@@H](C)N(S(C)(=O)=O)C[C@H]1C,–,–,·,·,·
c1ccc(COc2cccc(-c3cc4nc(NCCCn5ccnc5)ccn4n3)c2)cc1,80,–,–,–,·
C[C@@H]1CN([C@@H](C)CO)C(=O)c2cc(C#CCN(C)C)cnc2O[C@@H]1CN(C)C(=O)c1ccc(F)cc1,–,–,·,·,·
Cc1cc(C(=O)COC(=O)CNC(=O)c2ccccc2)c(C)n1CC1CCCO1 (stereo not drawn),–,–,–,60,–
COc1c(O)cc2oc(-c3ccc(O)cc3)cc(=O)c2c1O,–,–,–,–,–
FC(F)(F)c1cnc(-c2cnc3c(-c4ccc(Cl)cc4)cnn3c2)c(Cl)c1,–,·,–,–,–
